Reference: article PMC12864922, “TDP-43 directly inhibits mRNA accumulation in neurites through modulation of mRNA stability”
The full ranking holds about 9,900 sequences; the median of “r (bound/input frequency ratio)” is about 0.7, and the highest 2% start at about 6.5. Shown is part of a subset that was picked to be rich in the highest values.

B1: ENSMUSG00000042529.385|Kcnj12 (ssRNA)
RNA: GGGAGUUCUACAGUCCGACGAUCGCUUCGAUAUCCGCAUGCUACACCAACCUGAACUGGUCAGGCUGGAUGCUGGCCACAGACAUGAUCAGUCCGACUUGAGUCCCUGCCCUGCCCUGGUUAUGCAGGCUGUACGACGCAGUGUGCAUCAGUCUGAGGAGUCUGGUGGUAAGUAAGCCUCUGCAGCAGACCCUGUCGGAGGCCAUGGGGGCGUGUGUGUGUGUGUGUGUGUGUGUGUGUGUGUGUGUGUGUGUGUGUGUGUGUGAACAUGUGUGAGGGUGUGGAGGUCCCAGGGUGUGUGUAUCUCUUGCGGUCGCACUAGUGUGGAAUUCUCGGGUGUCAAGG
B2: ENSMUSG00000042529.383|Kcnj12 (ssRNA)
RNA: GGGAGUUCUACAGUCCGACGAUCGCUUCGAUAUCCGCAUGCUAGGGUUUCAUGCUCACCAACCUGAACUGGUCAGGCUGGAUGCUGGCCACAGACAUGAUCAGUCCGACUUGAGUCCCUGCCCUGCCCUGGUUAUGCAGGCUGUACGACGCAGUGUGCAUCAGUCUGAGGAGUCUGGUGGUAAGUAAGCCUCUGCAGCAGACCCUGUCGGAGGCCAUGGGGGCGUGUGUGUGUGUGUGUGUGUGUGUGUGUGUGUGUGUGUGUGUGUGUGUGUGUGAACAUGUGUGAGGGUGUGGAGGUCCCACUCUUGCGGUCGCACUAGUGUGGAAUUCUCGGGUGUCAAGG
B3: ENSMUSG00000042529.381|Kcnj12 (ssRNA)
RNA: GGGAGUUCUACAGUCCGACGAUCGCUUCGAUAUCCGCAUGCUAUUUGGGUAAGGUGGGUUUCAUGCUCACCAACCUGAACUGGUCAGGCUGGAUGCUGGCCACAGACAUGAUCAGUCCGACUUGAGUCCCUGCCCUGCCCUGGUUAUGCAGGCUGUACGACGCAGUGUGCAUCAGUCUGAGGAGUCUGGUGGUAAGUAAGCCUCUGCAGCAGACCCUGUCGGAGGCCAUGGGGGCGUGUGUGUGUGUGUGUGUGUGUGUGUGUGUGUGUGUGUGUGUGUGUGUGUGUGAACAUGUGUGAGGGUCUCUUGCGGUCGCACUAGUGUGGAAUUCUCGGGUGUCAAGG
B4: ENSMUSG00000042529.384|Kcnj12 (ssRNA)
RNA: GGGAGUUCUACAGUCCGACGAUCGCUUCGAUAUCCGCAUGCUACAUGCUCACCAACCUGAACUGGUCAGGCUGGAUGCUGGCCACAGACAUGAUCAGUCCGACUUGAGUCCCUGCCCUGCCCUGGUUAUGCAGGCUGUACGACGCAGUGUGCAUCAGUCUGAGGAGUCUGGUGGUAAGUAAGCCUCUGCAGCAGACCCUGUCGGAGGCCAUGGGGGCGUGUGUGUGUGUGUGUGUGUGUGUGUGUGUGUGUGUGUGUGUGUGUGUGUGUGAACAUGUGUGAGGGUGUGGAGGUCCCAGGGUGUCUCUUGCGGUCGCACUAGUGUGGAAUUCUCGGGUGUCAAGG
B5: ENSMUSG00000043670.183|Diras1|29:33;126:130;160:164;174:183;189:196;229:233 (ssRNA)
RNA: GGGAGUUCUACAGUCCGACGAUCGCUUCGAUAUCCGCAUGCUAGACAGAAUCUGAGCCUCUUUGCUGGUCAACACAACUCUGGAGACUGUCCCCCAUGUCUGCCCUGAGUUACGGAGCCCCUGUGGUAUCUGCGAGACUGUCCAGGAGACUUGAGUGGCUCCUGGGCCACACACCCACCCAGAUGAGGGUGACUUAGAAUUCACACAUUAUGUGCCACACACACACGAUGGCACACACACUGUCUUGGGAUGGGGUGUUCUUGCACCACUUACACAUCUUAGUGAGACCACAGUGUAAGUGGCCUCUUGCGGUCGCACUAGUGUGGAAUUCUCGGGUGUCAAGG
B6: ENSMUSG00000061578.23|Ksr2 (ssRNA)
RNA: GGGAGUUCUACAGUCCGACGAUCGCUUCGAUAUCCGCAUGCUAGUGAUGACGUCACAGAGGCUGUCCACACCUUCGACUUGUACCCCGUUACUCAGGCACGAUCAGGGACCACUCAACUAGGACCAAACUGGGCCAGAGAGGGUCCCAUGUGUGGUGUGAAGGAGCCACAGACUGAGCACACCACCUCGGACUGUGGAGACCAAGACACAUGCCCAGUGGGCAGACUCAGACUCACACGCUGGACCAGUGUGUGCGCAUGUGUCUACACAUGGACAGGGCCAACUGCUAUCCUUCUGCCUGGACUCUUGCGGUCGCACUAGUGUGGAAUUCUCGGGUGUCAAGG
B7: ENSMUSG00000031028.210|Tub (ssRNA)
RNA: GGGAGUUCUACAGUCCGACGAUCGCUUCGAUAUCCGCAUGCUAAAUGUAUAAGGUUGGAAACCUUUCAGUAGGGAAUCAGGCAGUUCCCUGUUGAAAGUUGUCUGAGUUUUUGCACACCAUUCUGAUCUGAUGUGGCCUGUGCCUGGCUCCUCUAUGAGGACUUCGAGCUGUGCACAGACCUUAGCAGGACCACUGCACACUUUGUGUCUGUGUGACAGGCAGCCCAAGGGUUCUGGGGCUGGGCUUGGACACGCCCUCCAUUGGGAUGGCACCACUCAUCUGGUGGGCUUGGGAACUCCAAGCUCUUGCGGUCGCACUAGUGUGGAAUUCUCGGGUGUCAAGG
B8: ENSMUSG00000042529.380|Kcnj12 (ssRNA)
RNA: GGGAGUUCUACAGUCCGACGAUCGCUUCGAUAUCCGCAUGCUAUUUAAAUUUGGGUAAGGUGGGUUUCAUGCUCACCAACCUGAACUGGUCAGGCUGGAUGCUGGCCACAGACAUGAUCAGUCCGACUUGAGUCCCUGCCCUGCCCUGGUUAUGCAGGCUGUACGACGCAGUGUGCAUCAGUCUGAGGAGUCUGGUGGUAAGUAAGCCUCUGCAGCAGACCCUGUCGGAGGCCAUGGGGGCGUGUGUGUGUGUGUGUGUGUGUGUGUGUGUGUGUGUGUGUGUGUGUGUGUGUGAACAUGUGUCUCUUGCGGUCGCACUAGUGUGGAAUUCUCGGGUGUCAAGG

Target: TDP-43 (Homo sapiens, UniProt Q13148 1-414)
Experiment: RNA Bind-n-Seq with designed 260-mer pool; 25 mM Tris-HCl, 150 mM KCl, 3 mM MgCl2, BSA (printed 500 mg/mL), 20 units/mL SUPERase IN; pH not stated; 500 nM RNA pool, 1 h, 4 C; TDP-43 5, 50, 500 nM; high values mean tight binding
Settings: protein: recombinant; tags: SBP (GST cleaved off with PreScission; pGEX-GST-SBP)
Procedure, shortened: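 Duplicate measurements used two independent batches of recombinant SBP-tagged TDP-43, which was captured on streptavidin beads at 5, 50 or 500 nM. The beads were incubated with 500 nM of an in vitro-transcribed 260-nt 3′ UTR oligo pool for 1 h at 4 °C in 25 mM Tris-HCl, 150 mM KCl, 3 mM MgCl2, BSA and SUPERase IN. After washing, biotin elution, reverse transcription, PCR amplification and sequencing, binding was expressed as R: each oligo's normalized read abundance in the bound sample over its abundance in input.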

Sequence of TDP-43 (Q13148 whole entry): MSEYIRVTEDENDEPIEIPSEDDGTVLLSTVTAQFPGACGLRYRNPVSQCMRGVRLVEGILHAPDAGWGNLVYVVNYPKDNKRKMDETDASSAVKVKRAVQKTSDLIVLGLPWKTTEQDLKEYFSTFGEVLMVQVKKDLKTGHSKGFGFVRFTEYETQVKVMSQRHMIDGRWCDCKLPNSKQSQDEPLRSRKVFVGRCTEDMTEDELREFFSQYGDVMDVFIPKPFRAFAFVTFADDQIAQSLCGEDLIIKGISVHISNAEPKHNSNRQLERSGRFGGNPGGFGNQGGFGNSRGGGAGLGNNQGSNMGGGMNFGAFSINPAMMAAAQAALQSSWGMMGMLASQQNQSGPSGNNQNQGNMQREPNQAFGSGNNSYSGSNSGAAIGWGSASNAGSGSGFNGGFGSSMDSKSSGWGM

Binder | binding signal
B1 | 7.81 R (bound/input frequency ratio)
B2 | 8.12 R (bound/input frequency ratio)
B3 | 6.18 R (bound/input frequency ratio)
B4 | 7.66 R (bound/input frequency ratio)
B5 | 0.711 R (bound/input frequency ratio)
B6 | 0.299 R (bound/input frequency ratio)
B7 | 2.94 R (bound/input frequency ratio)
B8 | 7.35 R (bound/input frequency ratio)
